Data taken from PubChem BioAssay AID430 (Sanford-Burnham Center for Chemical Genomics, 2006).
The whole screen tested about 63,000 compounds, of which about 1,100 (1.7%) were called active. This is one part of a sample in which actives are shown more often than they occur. Cut-off read from the data, not from the text of the source: active = cytotoxicity above about 50%; inactive = the rest. Entries with a potency or affinity are not part of this list.

Test: cytotoxicity in HPDE-C7 cells, cell-based, fluorescence, HTS (AID 430);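 note: cells exposed to compound for 48 hours before viability readout; 0% = vehicle and 100% = reference cytotoxic drug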
Conditions: HPDE-C7 pancreatic duct cells viability, at 10 µM, active compounds read high

SMILES	cytotoxicity
CC(NC(=O)c1cccs1)c1ccc2c(c1)OCO2 (configuration not stated)	-2.3% (inactive)
Cc1ccc(S(=O)(=O)N2CCN(C(=O)COC(=O)COc3ccccc3)CC2)cc1	7.4% (inactive)
O=C(c1ccco1)N1CCN(c2nc(C(F)(F)F)nc3c2nnn3Cc2ccccc2)CC1	11.6% (inactive)
CCOC(=O)C1=C(C)N=C2SC(C)C(=O)N2C1/C=C/c1ccccc1OC (configuration not stated)	-8.3% (inactive)
COc1ccc(N(C)S(=O)(=O)c2cccc3cccnc23)c(OC)c1	51.4% (active)
COc1ccc(Cn2c(C)ccc2C)cc1	-2% (inactive)
Cc1cc(N2CCN(c3ccccc3)CC2)n2c(n1)nc1ccccc12	-8.6% (inactive)
O=C1CC(N2CCN(c3ccccc3)CC2)C(=O)N1c1ccc2c(c1)OCCO2 (configuration not stated)	-4.9% (inactive)
CCOC(=O)c1[nH]c2ccc(OCC)cc2c1NC(=O)CN1CCN(c2ccccn2)CC1	8.8% (inactive)
Cc1cccc(CN2CCN(C(c3ccccc3)c3ccc(Cl)cc3)CC2)c1 (configuration not stated)	95.1% (active)
COc1ccc(CNC(=O)C2CCCN2S(=O)(=O)c2ccccc2)cc1 (configuration not stated)	-10.6% (inactive)
CCCCCC(=O)Nc1ccc(Cl)cn1	-14.3% (inactive)
Cc1ccc(-c2csc3nnc(SCC(=O)Nc4nsc(-c5ccccc5)n4)n23)cc1	-4.6% (inactive)
COc1ccc(N2CCN(C(=O)CCN3C(=O)c4ccccc4S3(=O)=O)CC2)cc1	-0.5% (inactive)
O=C1[C@H]2[C@@H](C(=O)N1c1cc(Cl)cc(Cl)c1)[C@]1(C(=O)Nc3ccccc31)N1CCC[C@@H]21	-1.8% (inactive)
O=c1oc2cc(O)ccc2c2oc3cc(O)ccc3c12	9.7% (inactive)
CCS(=O)(=O)C(=C(Nc1ccc(OC)cc1)Nc1ccc(OC)cc1)S(=O)(=O)CC	-21.8% (inactive)
Cc1ccc(S(=O)(=O)NC2OC(=O)C(Cl)=C2Cl)cc1 (configuration not stated)	11.4% (inactive)
CC(C)C[C@H](N)c1nnc(S(=O)(=O)Cc2cccc(F)c2)o1	19% (inactive)
c1nc(N2CCN(Cc3ccc4c(c3)OCO4)CC2)c2[nH]cnc2n1	-4% (inactive)
O=C(NC1CCCCC1)N1CCCCCC1	-4% (inactive)
COc1ccccc1-c1nnc(NC(=O)c2ccc(S(=O)(=O)N(C)Cc3ccccc3)cc2)o1	55.9% (active)
COc1cccc(N2CCN(Cc3nc4ccccc4c(=O)[nH]3)CC2)c1	-2.6% (inactive)
Cc1ccc(NC(=O)c2cnn(-c3ccccc3)c2NC(=O)c2ccco2)cc1C	1.7% (inactive)
COc1cc(C2Nc3cccc4cccc(c34)N2)cc(OC)c1O	56.8% (active)

SMILES	cytotoxicity
O=C(NC1CCCC1)c1sc(=S)n2c1[nH]c(=O)c1ccccc12	79.4% (active)
CCC(=O)Nc1ccc(OC)cc1OC	-0.9% (inactive)
CCOc1ccccc1NC(=O)CN(c1ccc(OC)cc1)S(=O)(=O)c1c(C)noc1C	66.8% (active)
COc1cc(OC)cc(C(=O)Nc2ccc(-c3nc4ccccc4o3)cc2)c1	74.2% (active)
O=C(Nc1ncccc1Cl)c1cccc(F)c1	62.6% (active)
O=C(O)CCc1cc(I)c(Oc2ccc(O)c(I)c2)c(I)c1	92.3% (active)
COC(=O)c1ccc(C(=O)OC)nc1	-18.5% (inactive)
Cc1nnc(Sc2nc(Sc3nnc(C)s3)nc(N3CCN(C)CC3)n2)s1	81.3% (active)
Cc1nnc(SCC(=O)n2c3c(c4ccccc42)CCCC3)s1	-1% (inactive)
COc1ccc2nc(NC(=O)c3ccc4ncsc4c3)sc2c1	0.5% (inactive)
O=S(=O)(c1ccc2c(c1)nc1n2CCC1)N1CCOCC1	30.9% (inactive)
CCOC(=O)Cn1nnnc1C(CC)N(Cc1cccs1)Cc1cc2cc(C)ccc2[nH]c1=O (configuration not stated)	7.5% (inactive)
COc1ccc(-c2oc3ncnc(NCCCN4CCOCC4)c3c2-c2ccc(OC)cc2)cc1	67.3% (active)
Cc1cc(C)c2c(=O)n(CC(=O)NCCCN3CCN(c4ccccc4F)CC3)sc2n1	88.5% (active)
CSc1nc2ccc(S(=O)(=O)NC3CCCCC3)cc2s1	6.9% (inactive)
O=C(NCc1ccco1)c1cc2ccccc2c(=O)o1	-3.4% (inactive)
Nc1ccc(-c2nc3ccc(-c4nc5ccccc5o4)cc3[nH]2)cc1	76.2% (active)
COc1ccccc1Nc1nc(C2(C)CCC(=O)O2)cs1 (configuration not stated)	6.8% (inactive)
CCOC(=O)CN1C(=O)C(O)=C(C(C)=O)C1c1ccccc1 (configuration not stated)	-3.4% (inactive)
O=C(O)c1c(-c2ccccc2)c2oc3ccccc3c2[nH]c1=O	89.7% (active)
CCC(=O)Nc1ccc(S(=O)(=O)Nc2cccc(C)c2)cc1OC	3.2% (inactive)
COc1ccccc1S(=O)(=O)Cc1ccc(C(=O)N2CCN(c3cccc(Cl)c3)CC2)o1	60.8% (active)
Cc1nn2c(N3CCN(C(=O)c4ccco4)CC3)cc(C(C)(C)C)nc2c1-c1ccccc1	75.8% (active)
COC(=O)c1ccc(NC(=O)c2ccccc2NS(C)(=O)=O)cc1	10.7% (inactive)
Cn1c(O)c(C=NC(CC(N)=O)C(=O)O)c(=O)n(C)c1=O (configuration not stated)	-3.1% (inactive)

SMILES	cytotoxicity
CCc1nc(SCC(=O)N2CCCc3ccccc32)c2c(=O)n(C)c(=O)n(C)c2n1	-9% (inactive)
CC(=O)Nc1nc2c(F)cccc2s1	9.8% (inactive)
CC(=O)c1cc2c(cc1NC(=O)C1CC=CCC1C(=O)O)OCO2 (configuration not stated)	-5.7% (inactive)
COC(=O)Cc1ccc(NC(=O)c2ccc(Br)o2)cc1	-2.2% (inactive)
COc1ccc(C(=O)NCCn2cc(SCC(=O)Nc3cc(C)on3)c3ccccc32)cc1OC	-41% (inactive)
CC(=O)Nc1nonc1NC(C)=O	-3.4% (inactive)
CC(C)c1cc(C(=O)Nc2cccc(Cl)c2)no1	1.6% (inactive)
OC1(Cc2ccn[nH]2)CCCCC1	17.9% (inactive)
Cc1ccc2occ(CN3CCN(c4ccccc4)CC3)c(=O)c2c1	-17% (inactive)
CC1Cc2nc(SCC(=O)N3CCc4ccccc43)n(C)c(=O)c2S1 (configuration not stated)	-19.6% (inactive)
O=C(NCCN1CCOCC1)c1ccc(-c2ccccc2)cc1	2.5% (inactive)
NC(=O)CSc1nnc2sc3ccccc3n12	3.6% (inactive)
Cc1nc2ccc(N3C(=O)CCC3=O)cc2[nH]1	-18.8% (inactive)
Oc1ccccc1-c1nc(NCc2ccco2)c2ccccc2n1	0.8% (inactive)
O=C(O)CCC(=O)N1CCc2cc(S(=O)(=O)NC3CCCc4ccccc43)ccc21 (configuration not stated)	3.4% (inactive)
Cc1ccc(SCc2[nH]nc3c2C(c2ccc(C)o2)C(C#N)=C(N)O3)cc1 (configuration not stated)	44.5% (inactive)
Cc1ccc(C(=O)C2=C(O)C(=O)N(c3ncccn3)C2c2cccc(Cl)c2)o1 (configuration not stated)	22.7% (inactive)
O=c1[nH]c2cc3c(cc2cc1CN(CCCO)Cc1nnnn1Cc1ccc(F)cc1)OCO3	-1.2% (inactive)
O=C(CN1CCN(c2ccccn2)CC1)N1c2ccccc2Sc2ccc(C(F)(F)F)cc21	22.1% (inactive)
Cc1ccc(Cc2c(C)nc3nc(SCC(=O)NCc4ccco4)nn3c2C)cc1	61.8% (active)
O=C(Cn1nc(-c2ccccc2)c2ccccc2c1=O)NCCN1CCOCC1	-11.2% (inactive)
Cn1c(NCC(O)c2ccccc2)nc2c1c(=O)n(Cc1ccc(Cl)cc1)c(=O)n2C (configuration not stated)	53.2% (active)
COc1ccc(-c2cc3ccccc3n2CC(O)CN2CCOCC2)cc1 (configuration not stated)	-1.1% (inactive)
CCOC(=O)c1[nH]c(C)c(C(=O)Nc2ccc(C)c(Cl)c2)c1C	-20.5% (inactive)
Cc1cc2n(n1)C(c1sccc1C)Nc1c(C)cccc1-2 (configuration not stated)	-3.2% (inactive)

SMILES	cytotoxicity
CCn1c(SCC#N)nc2c(c1=O)C1(CCCC1)Cc1ccccc1-2	41.8% (inactive)
O=C(Oc1cc(=O)oc2ccccc12)c1ccco1	14.1% (inactive)
CCN(CC)C(=O)CSc1ncnc2c1nnn2-c1ccc(OC)cc1	-17.1% (inactive)
Cc1ccc(C(=O)CSc2ncn[nH]2)cc1	17.6% (inactive)
CS(=O)(=O)c1ccc2nc(NC(=O)Cc3ccccc3)sc2c1	0.9% (inactive)
O=C(NC1CC2CCCC(C1)N2S(=O)(=O)c1ccccc1)c1ccccc1 (configuration not stated)	-1.3% (inactive)
CCN1C(=O)c2cccc3c(S(=O)(=O)Nc4ncccc4C)ccc1c23	23.7% (inactive)
COc1ccc(C2=CC(c3ccc(OC)c(OC)c3)n3nnnc3N2)c(OC)c1 (configuration not stated)	14.7% (inactive)
CCOc1cc(S(=O)(=O)n2c(C)nc3ccccc32)ccc1F	2.2% (inactive)
Cc1ccc2c(c1)c1ncnc(N3CCN(c4ccccc4)CC3)c1n2C	-1.6% (inactive)
O=C(CSc1nnc(-c2cccnc2)n1Cc1ccco1)c1ccccc1	-18.2% (inactive)
O=C(C1CCN(c2nnc(-n3cccc3)s2)CC1)N1CCN(Cc2ccc3c(c2)OCO3)CC1	-3.5% (inactive)
COc1ccc(CCN(Cc2nc3ccccc3c(=O)[nH]2)C(=O)c2ccco2)cc1OC	-3% (inactive)
Cc1onc(-c2ccccc2)c1C(=O)NCc1cccnc1	4.9% (inactive)
O=C(NCCCN1CCOCC1)c1cc2ccccc2oc1=O	3.1% (inactive)
COc1ccc(C2=NOC(C(=O)NCc3ccco3)C2)cc1OC (configuration not stated)	38.7% (inactive)
COc1ccc(N(CC(=O)NC2CCCC2)C(=O)Cn2nnc(-c3ccc(C)cc3)n2)cc1OC	-4.2% (inactive)
COc1cc(CO)cc(Br)c1OCC(=O)O	-22.6% (inactive)
CC(Sc1ccc2ccccc2n1)C(=O)O (configuration not stated)	4.7% (inactive)
COC(=O)C1=C(C)NC(C)=C(C(=O)OC)C1c1cc2cc(C)ccc2[nH]c1=O	2.9% (inactive)
CSC1=C(C#N)C(c2ccc(C)s2)CC(=O)N1 (configuration not stated)	-8.2% (inactive)
O=C(O)C1CCCCC1C(=O)Nc1ccc2c(c1)CCC2 (configuration not stated)	-13.4% (inactive)
